Data on 13 compounds can be found in PubChem BioAssay.

Molecules are shown by their SMILES. Potency and affinity values are given separately. Calls of active or inactive are those of the source.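 The calls were made as follows: active = signal drop whose fitted half-maximal concentration is at most twice the top valid dose, in every test run; inconclusive = mixed calls across runs, poor fit, or flat 30 to 70% inhibition; inactive = wrong direction, flat within 30%, or potency beyond limit.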

The assay is described as follows: RMG-1 ovarian cancer cell viability loss – cherry-pick, dose response (AID 687029).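 Also: cells exposed to compound for 96 hours.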 The note with it: RMG-1 viability, CellTiterGlo ATP luminescence, 96 h; series mostly up to 35 µM.
Take `COC1C(CO)OC(n2c3c(Cl)cccc3c3c4c(c5c6cccc(Cl)c6[nH]c5c32)C(=O)NC4=O)C(O)C1O` (stereo not drawn): the call was inactive.

As to `CCSc1nsc(NC(=O)Nc2cccc(F)c2)n1`, the compound was called inactive.

As to `COc1ccc(C(=O)CCS(=O)(=O)c2ccc(C)cc2)cc1OC`, the compound was classed as inactive.

Regarding `O=S(=O)(Nc1cc(Sc2ncn[nH]2)c(O)c2ccccc12)c1ccccc1`, the outcome was inactive.

For `COc1cc(C2C3=C(COC3=O)OC(C)(C)Oc3cc4c(cc32)OCO4)cc(OC)c1OC` (stereo not drawn), the outcome was inactive.

For `CCC(=O)N1CCN(c2ccc(NC(=O)c3ccc([N+](=O)[O-])o3)cc2)CC1`, the call was inactive.

As for `COc1cc(C(=O)NCC(c2cccs2)N2CCOCC2)ccc1OCc1ccc(Cl)cc1` (stereo not drawn), the call was inactive.

For `COc1ccc(CC2C(=O)NC(C)C(=O)N(C)C3Cc4ccc(cc4)Oc4cc(ccc4O)CC(C(=O)NC(C)C(=O)NC(C)C(=O)N2C)N(C)C3=O)cc1` (stereo not drawn), the compound was classed as inactive.

Regarding `COC(=O)[C@]12CCCCC=C1N(Cc1cccc3ccccc13)C(=O)[C@H](CC(=O)N1CCN(C(=O)c3ccco3)CC1)C2`, the compound was classed as inactive.

As to `Cc1ccc(S(=O)(=O)NCc2ccc(C(=O)N3CCN(c4ccc([N+](=O)[O-])cc4)CC3)cc2)cc1`, the compound was classed as inactive.

As to `O=C(COC(=O)c1ccco1)Nc1cccc(S(=O)(=O)N2CCOCC2)c1`, the outcome was inactive.

In the case of `O=C1[C@@H]2Cc3c([nH]c4ccccc34)C(c3cccc(Br)c3)N2C(=O)CN1C1CCN(Cc2ccccc2)CC1` (stereo partly drawn), the compound was called inactive.

In the case of `Cc1ccc(S(=O)(=O)N(C)C[C@H]2Oc3c(NC(=O)Nc4cccc5ccccc45)cccc3C(=O)N([C@@H](C)CO)C[C@@H]2C)cc1`, the call was inactive.
